Hit rate of the full screen: of about 1,300 compounds, about 750 (58%) were called active. Some of the results follow. A number with no mark means an inactive call.
target: Sulfhydryl oxidase 1 (Homo sapiens) (UniProt O00391); experiment: QSOX1 enzyme inhibitors, primary screen, biochemical, ROS-Glo H2O2 luminescence, HTS (AID 1347418); settings: recombinant QSOX1, ROS-Glo H2O2 luminescence; at 12.5 µM; stronger effect = higher value; active = any value above zero
Sequence (O00391 whole entry, looked up): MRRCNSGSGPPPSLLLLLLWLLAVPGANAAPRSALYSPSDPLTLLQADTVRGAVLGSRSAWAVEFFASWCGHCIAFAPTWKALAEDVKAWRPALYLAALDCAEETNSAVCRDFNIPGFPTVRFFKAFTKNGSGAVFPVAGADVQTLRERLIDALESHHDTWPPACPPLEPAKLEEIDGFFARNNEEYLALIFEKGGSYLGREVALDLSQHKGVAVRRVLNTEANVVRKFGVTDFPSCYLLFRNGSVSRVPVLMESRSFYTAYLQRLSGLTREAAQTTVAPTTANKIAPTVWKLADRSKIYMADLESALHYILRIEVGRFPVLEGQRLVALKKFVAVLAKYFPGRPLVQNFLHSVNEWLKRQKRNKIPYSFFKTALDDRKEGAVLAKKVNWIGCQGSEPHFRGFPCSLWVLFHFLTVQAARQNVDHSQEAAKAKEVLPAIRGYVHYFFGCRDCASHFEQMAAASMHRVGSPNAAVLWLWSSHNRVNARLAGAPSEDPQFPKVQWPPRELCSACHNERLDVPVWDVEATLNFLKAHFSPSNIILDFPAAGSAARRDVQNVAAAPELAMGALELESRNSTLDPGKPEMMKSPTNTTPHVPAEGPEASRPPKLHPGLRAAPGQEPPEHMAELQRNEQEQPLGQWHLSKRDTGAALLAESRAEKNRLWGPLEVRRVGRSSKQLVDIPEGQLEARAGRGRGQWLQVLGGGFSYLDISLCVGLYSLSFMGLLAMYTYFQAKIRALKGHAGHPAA

Row | Structure (SMILES) | inhibition
1 | NC(N)=NC(=O)Cc1c(Cl)cccc1Cl | -6.8%
2 | N[C@@H](COP(=O)(O)O)C(=O)O | -1.4%
3 | CC(C)Cc1ccc([C@H](C)C(=O)O)cc1 | -0.6%
4 | CC1CCN=C(N)S1 (stereo unspecified) | -1.8%
5 | Cc1nc2sccn2c(=O)c1CCN1CCC(=C(c2ccc(F)cc2)c2ccc(F)cc2)CC1 | 1.1% (active)
6 | CC1=C(C(=O)O)N2C(=O)[C@@H](NC(=O)C(N)c3ccccc3)[C@H]2SC1 (stereo partly specified) | 2.2% (active)
7 | Cc1nc2ccccn2c(=O)c1CCN1CCC(C(=O)c2ccc(F)cc2)CC1 | -1.4%
8 | NC(=S)c1ccc[n+]([C@@H]2O[C@@H](COP(=O)([O-])OP(=O)(O)OC[C@H]3O[C@@H](n4cnc5c(N)ncnc54)C(OP(=O)(O)O)[C@H]3O)C(O)C2O)c1 (stereo partly specified) | 3.1% (active)
9 | Oc1ccc(Cn2cc[nH]c2=S)cc1 | 5.9% (active)
10 | C[C@](N)(Cc1ccc(O)cc1)C(=O)O | -2.7%
11 | Oc1cc2c(cc1O)C(c1ccccc1)CNCC2 (stereo unspecified) | 5.7% (active)
12 | NCC(O)(CS(=O)(=O)O)c1ccc(Cl)cc1 (stereo unspecified) | 7.3% (active)
13 | CNCCNS(=O)(=O)c1cccc2cnccc12 | -3%
14 | O=C(O)CCCCCCCC(=O)O | -1.7%
15 | O=C(O)COCCN1CCN(C(c2ccccc2)c2ccc(Cl)cc2)CC1 (stereo unspecified) | 0.5% (active)
16 | CO/N=C(\C(=O)N[C@@H]1C(=O)N2C(C(=O)O)=C(COC(C)=O)CS[C@H]12)c1csc(N)n1 | -6.9%
17 | Cc1cccc(C)c1NC(=O)C(C)N (stereo unspecified) | 8% (active)
18 | CC(COc1ccccc1)N(CCCl)Cc1ccccc1 (stereo unspecified) | 9.5% (active)
19 | C#CCCN | 0.1% (active)
20 | CC(C)NCC(O)c1ccc(NS(C)(=O)=O)cc1 (stereo unspecified) | -5.9%
21 | COC1(C2=NCCN2)COc2ccccc2O1 (stereo unspecified) | 3.2% (active)
22 | CCC1(C)CC(=O)NC1=O (stereo unspecified) | 0.9% (active)
23 | Oc1ccc(/C=C/c2cc(O)cc(O)c2)cc1 | 23.2% (active)
24 | O=S(=O)(c1cccc2c(I)cccc12)N1CCCNCC1 | 8.3% (active)

Row | Structure (SMILES) | inhibition
25 | CC(CN1c2ccccc2Sc2ccccc21)N(C)C (stereo unspecified) | 43.7% (active)
26 | C(=C\c1ccccc1)/CN1CCN(C(c2ccccc2)c2ccccc2)CC1 | 4.9% (active)
27 | O=C1NC(=O)/C(=C/c2ccc3c(c2)OC(F)(F)O3)S1 | -1.5%
28 | COC(=O)[C@H]1[C@H]2C[C@H]3c4[nH]c5ccccc5c4CCN3C[C@H]2CC[C@@H]1O | 6.1% (active)
29 | Cc1cccc(C#Cc2ccccc2)n1 | 2.9% (active)
30 | CNCCC=C1c2ccccc2CCc2ccccc21 | 2.3% (active)
31 | Nc1ncnc2c1c(-c1ccc(Oc3ccccc3)cc1)cn2C1CCCC1 | -2.9%
32 | CSc1ccc2c(c1)C(N1CCN(C)CC1)Cc1ccccc1S2 (stereo unspecified) | -0.9%
33 | NC1(C(=O)O)CCc2cc(C(=O)O)ccc21 (stereo unspecified) | -2.9%
34 | Cn1c(=O)[nH]c2ncn(C)c2c1=O | 3% (active)
35 | CCCN(CC1CC1)c1nc(C)nc(Nc2c(Cl)cc(Cl)cc2Cl)c1Cl | 0.1% (active)
36 | N[C@@H](Cc1ccc(O)c(I)c1)C(=O)O | -5.7%
37 | O=c1[nH]c2ccccc2c2ccccc12 | -9.8%
38 | S=C([S-])OC1CC2C[C+]1C1CCCC21 (stereo unspecified) | -1.8%
39 | COCCc1ccc(OCC(O)CNC(C)C)cc1 (stereo unspecified) | -2%
40 | C#CC(N)CCC(=O)O (stereo unspecified) | 5.9% (active)
41 | COc1ccc(/C=C/C(=O)Nc2ccccc2C(=O)O)cc1OC | 23.4% (active)
42 | Cc1nnc(SCC2=C(C(=O)O)N3C(=O)[C@@H](NC(=O)Cn4cnnn4)[C@H]3SC2)s1 | -3.9%
43 | Nc1ccc(S(=O)(=O)Nc2ccnn2-c2ccccc2)cc1 | -1.7%
44 | COc1ccccc1N1CCN(CCCCN2C(=O)c3ccccc3C2=O)CC1 | 3.6% (active)
45 | COc1cc2nc(N3CCCN(C)CC3)nc(NC3CCN(Cc4ccccc4)CC3)c2cc1OC | 1.5% (active)
46 | COc1ccccc1OCC(O)CN1CCN(CC(=O)Nc2c(C)cccc2C)CC1 (stereo unspecified) | 3.9% (active)
47 | Nc1ccc(CCNc2ncnc3c2ncn3C2OC(CO)C(O)C2O)cc1 (stereo unspecified) | 4% (active)
48 | CCN(CC)CCOC(=O)c1ccc(N)cc1 | -3.4%

Row | Structure (SMILES) | inhibition
49 | c1ccc2c(c1)CCC[C@H]2Nc1nc2ccccc2[nH]1 | 12.1% (active)
50 | CO[C@@]1(NC(=O)CSCC#N)C(=O)N2C(C(=O)O)=C(CSc3nnnn3C)CS[C@@H]21 | 0.7% (active)
51 | CCN(CC)CCOC(=O)c1cc(Cl)c(N)cc1OC | -5.7%
52 | N#C/C(=C\c1ccc(O)c(O)c1)C(=O)NCCCc1ccccc1 | 21% (active)
53 | C[C@@H](NCCc1ccc(O)cc1)[C@@H](O)c1ccc(O)cc1 | 3.9% (active)
54 | CC1(C)CCC=[N+]1[O-] | -1.5%
55 | O=C(O)/C(=C/c1c(C(=O)O)[nH]c2cc(Cl)cc(Cl)c12)c1ccccc1 | 3.9% (active)
56 | Cc1nc2n(c(=O)c1CCN1CCC(c3noc4cc(F)ccc34)CC1)CCCC2O (stereo unspecified) | 1.5% (active)
57 | O=C(Nc1ccccc1)c1cc([N+](=O)[O-])ccc1Cl | 1.2% (active)
58 | CC(C(=O)O)c1cccc(C(=O)c2ccccc2)c1 (stereo unspecified) | -2.4%
59 | OC(CCN1CCCCC1)(c1ccccc1)C1CCCCC1 (stereo unspecified) | -2.5%
60 | O=C(c1ccccc1)c1ccc2n1CCC2C(=O)O (stereo unspecified) | -5%
61 | Nc1nc(SCc2ccc([N+](=O)[O-])cc2)c2ncn([C@@H]3O[C@H](CO)[C@H](O)C3O)c2n1 (stereo partly specified) | 4.9% (active)
62 | Brc1c(NC2=NCCN2)ccc2nccnc12 | -3.8%
63 | NCCNS(=O)(=O)c1cccc2c(Cl)cccc12 | 0.1% (active)
64 | COc1cccc2c1[C@@H]1CN(CCCCn3c(=O)[nH]c4c(sc5ncc(-c6ccccc6)nc54)c3=O)C[C@@H]1CO2 | -1.5%
65 | CCCCC1C(=O)N(c2ccccc2)N(c2ccccc2)C1=O | -5.9%
66 | CN1CCc2cc(O)c(O)cc2C(c2ccccc2)C1 (stereo unspecified) | 14.7% (active)
67 | CCCCCCCCCC(=O)NC(CN1CCOCC1)[C@H](O)c1ccccc1 (stereo partly specified) | 4.7% (active)
68 | Nc1ccn([C@@H]2O[C@H](CO)[C@@H](O)C2O)c(=O)n1 (stereo partly specified) | 6% (active)
69 | CC(C(O)c1ccc(O)cc1)N1CCC(Cc2ccccc2)CC1 (stereo unspecified) | 7.3% (active)
70 | CC(=O)O[C@H]1C(=O)[C@@]2(C)C([C@H](OC(=O)c3ccccc3)[C@]3(O)C[C@H](OC(=O)[C@H](O)[C@@H](NC(=O)c4ccccc4)c4ccccc4)C(C)=C1C3(C)C)[C@]1(OC(C)=O)CO[C@@H]1C[C@@H]2O (stereo partly specified) | 1.7% (active)
71 | COc1cc(/C=C(\C#N)C(=O)c2ccc(O)c(O)c2)cc(I)c1O | 27.3% (active)

Source: PubChem BioAssay AID1347418 (Sanford-Burnham Center for Chemical Genomics, 2020)
